# In all, about 310,000 compounds went through this assay and about 14,000 (4.5%) showed an effect of 50% or more. Effects have a minus sign here. The sample as a whole holds a higher share of strong results than the screen did.
# Target: human ether-à-go-go-related gene (hERG) potassium channel (human, UniProt Q12809)
# Assay: primary screen, population patch clamp on CHO cells stably expressing hERG; higher = less effect of the substance
# 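Note: peak tail current of the secondary pulse compared with the same well before compound.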
# Chain of human ether-à-go-go-related gene (hERG) potassium channel (Q12809 whole entry, looked up): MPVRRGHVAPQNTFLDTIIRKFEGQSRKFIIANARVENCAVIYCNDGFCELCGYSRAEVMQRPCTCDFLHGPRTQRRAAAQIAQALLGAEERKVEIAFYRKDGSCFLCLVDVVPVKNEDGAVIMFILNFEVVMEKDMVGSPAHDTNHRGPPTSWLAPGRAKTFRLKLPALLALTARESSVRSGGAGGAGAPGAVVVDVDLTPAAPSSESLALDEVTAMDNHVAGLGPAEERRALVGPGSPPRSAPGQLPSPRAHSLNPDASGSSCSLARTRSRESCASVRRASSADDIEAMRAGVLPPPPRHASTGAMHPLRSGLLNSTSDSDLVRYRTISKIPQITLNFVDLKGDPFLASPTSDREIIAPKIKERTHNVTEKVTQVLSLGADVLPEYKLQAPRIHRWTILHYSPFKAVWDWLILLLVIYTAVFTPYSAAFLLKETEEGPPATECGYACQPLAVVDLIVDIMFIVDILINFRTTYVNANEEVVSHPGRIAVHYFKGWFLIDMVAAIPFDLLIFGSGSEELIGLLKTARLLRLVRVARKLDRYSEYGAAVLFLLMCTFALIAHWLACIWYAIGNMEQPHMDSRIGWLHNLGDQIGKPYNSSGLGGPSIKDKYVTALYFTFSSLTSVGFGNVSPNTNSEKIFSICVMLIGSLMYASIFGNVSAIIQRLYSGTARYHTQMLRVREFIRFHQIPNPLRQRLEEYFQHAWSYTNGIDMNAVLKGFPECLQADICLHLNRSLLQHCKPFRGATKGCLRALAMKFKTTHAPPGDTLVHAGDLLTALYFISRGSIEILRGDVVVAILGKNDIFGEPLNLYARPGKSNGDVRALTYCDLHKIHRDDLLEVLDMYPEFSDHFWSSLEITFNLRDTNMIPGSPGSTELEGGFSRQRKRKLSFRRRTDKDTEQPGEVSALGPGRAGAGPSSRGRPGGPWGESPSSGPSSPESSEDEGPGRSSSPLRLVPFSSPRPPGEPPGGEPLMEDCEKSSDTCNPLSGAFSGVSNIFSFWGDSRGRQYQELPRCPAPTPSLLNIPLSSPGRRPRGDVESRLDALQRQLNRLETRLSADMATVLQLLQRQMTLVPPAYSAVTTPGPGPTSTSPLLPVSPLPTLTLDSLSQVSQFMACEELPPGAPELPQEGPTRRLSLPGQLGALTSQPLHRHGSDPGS
row,Structure (SMILES),"hERG current change (%, negative = inhibition) at 10uM [%]"
1,COc1ccc2nc(N3CCOCC3)cc(C)c2c1,-0.452
2,CCOC(=O)N1CCN(C(=O)c2cc3c(s2)-c2ccc(Cl)cc2S(=O)(=O)C3)CC1,-66.5
3,CC(=O)Nc1ccc(S(=O)(=O)N(c2cccnc2)S(=O)(=O)c2ccc(NC(C)=O)cc2)cc1,-3.89
4,CCOC(=O)Cc1csc(NC(=O)Cc2cccs2)n1,6.28
5,CCOc1ccc(CN2CCC(n3nccc3NC(=O)c3ccccc3OC)CC2)cc1,-82.8
6,O=C(CNC(=O)c1ccccc1Cl)OCC(=O)N1CCc2ccccc21,-10.5
7,N#Cc1nc(-c2ccccc2)oc1N1CCN(C(=O)c2ccco2)CC1,-75.7
8,CCOc1ccc(C(=O)COC(=O)CC)cc1,4.46
9,CCC(C)(C)NC(=O)C(c1ccc(OC)cc1)N(C(=O)CCC(=O)Nc1cc(C)on1)C(C)(C)C (centres unmarked),-27.1
10,NC(=O)CC(NC(=O)Cc1cccc2ccccc12)c1ccc(NCCN2CCCCC2)c([N+](=O)[O-])c1 (centres unmarked),7.38
11,Nc1nc(CN2CCN(Cc3ccccc3)CC2)nc(Nc2ccc3c(c2)OCCO3)n1,-74.8
12,C=CCN(C(=O)CCC(=O)Nc1cc(C)on1)C(C(=O)NC1CCCC1)c1ccc(CC)cc1 (centres unmarked),-17.5
13,Cc1cccc(Cn2nc(C(C)(C)C)cc2C(=O)Nc2ccc(F)cc2)c1,14.8
14,O=C(NCc1ccccc1)C1CC(=O)N(C2CCCCC2)C1 (centres unmarked),17.8
15,COc1ccc(-c2noc(CCC(=O)NCCCN3CCN(c4ccccc4F)CC3)n2)cc1,-61
16,Cc1csc(NC(=O)CSc2nc(=O)n(CCN(C)C)c3c2CCCC3)n1,-55.9
17,Cc1ccc2nc(NC(=O)/C=C/c3ccc4c(c3)OCO4)sc2c1,14.8
18,CCOC(=O)C(Cc1ccc(Cl)cc1Cl)c1ccno1 (centres unmarked),14.3
19,Cc1ccc(-c2nnc(N3CCN(C(=O)Cn4c(=O)n(C)c5ccccc54)CC3)c3ccccc23)cc1,-28.7
20,CCN(CC)CCNCc1cc(Cl)c(OCC(=O)Nc2ccccc2)c(OC)c1.Cl,-62.5
21,CCOC(=O)N1CCN(S(=O)(=O)N2CCCC(C(=O)NCCCN3CCCCC3)C2)CC1 (centres unmarked),10

row,Structure (SMILES),"hERG current change (%, negative = inhibition) at 10uM [%]"
1,CC(CNC(=O)C(C)C)NC(=O)C(C)C (centres unmarked),7.92
2,O=C(/C=C/c1ccccc1)Nc1ccc(NC(=O)c2cccs2)cc1,6.8
3,CC(=O)N1CCN(c2ccccc2NC(=O)Cc2ccc(Cl)cc2)CC1,-64.8
4,Cc1ccc(Cl)cc1NC(=O)CN1CCN(S(=O)(=O)N2CCOCC2)CC1,-64.3
5,c1ccc(-c2csc3ncnc(NCCCN4CCOCC4)c23)cc1,-13.2
6,O=c1c2ccccc2nc2n1C(CSCc1ccc(Cl)cc1Cl)CS2 (centres unmarked),-21.8
7,O=C(NCCC1=CCCCC1)c1ccc(F)cc1,-9.04
8,Cn1c(N2CCOCC2)cc(=O)n(C)c1=O,-18.2
9,Cc1ccc2[nH]c(=O)c(CN(Cc3ccco3)C(=O)CN3CCCC(C)C3)cc2c1 (centres unmarked),-57
10,Cc1ccsc1CNn1cnnc1SCc1ccc(Cl)cc1,13
11,Cc1ccccc1CSc1nnc(-c2ccco2)n1Cc1ccco1,-75.4
12,CC(C)Oc1cccc(C(=O)C2CCCN(Cc3ccon3)C2)c1 (centres unmarked),-3.37
13,c1cncc(C2Nc3ccccc3-c3nc4ccccc4n32)c1 (centres unmarked),-5.58
14,CCn1cc(C(=O)NCC(OC)OC)c(=O)c2cc(S(=O)(=O)N3CCC(C)CC3)ccc21,-28.8
15,Cc1nc(C(=O)N2CCCC(N3CCN(c4ccccc4C)CC3)C2)cs1 (centres unmarked),-39.5
16,O=C(N/N=C/c1coc2ccccc2c1=O)c1cccc([N+](=O)[O-])c1,26.8
17,CN1CCC(=O)N([C@H](CSc2ccccc2)c2ccccc2)CC1,-64.9
18,O=C(C1CCCN(S(=O)(=O)c2cc(Cl)ccc2Cl)C1)N1CCCC1 (centres unmarked),-19.5
19,CC(=O)N1CCCN(Cc2cn(-c3cc(C)ccc3C)nc2-c2ccccc2)CC1,-30.3
20,COc1ccccc1C1/C(=C(\O)c2ccc3c(c2)OCCO3)C(=O)C(=O)N1Cc1cccnc1 (centres unmarked),18.9
21,CCOC(=O)c1nn(C23CC4CC(CC(C4)C2)C3)c2c1C(=O)N(c1ccc(C)cc1)C2=O,20.3

row,Structure (SMILES),"hERG current change (%, negative = inhibition) at 10uM [%]"
1,COc1ccc(/C=N/NC(=O)C(=O)N2CCN(c3ccccc3OC)CC2)cc1,-27.6
2,O=C(Nc1ccc2c(c1)OCCO2)N1CCN(c2ccc(F)cc2)CC1,-5.49
3,CCC1CCCCN1CCCNC(=O)c1ccc2nc(N3CCCCC3)sc2c1 (centres unmarked),-34
4,O=C(c1cccs1)C1CN2CCC1CC2 (centres unmarked),-4.77
5,Cc1occc1-c1nnc(SCC(=O)Nc2nccs2)n1Cc1ccco1,-75.4
6,C#CCN1CCN(c2cccc(C(F)(F)F)c2)CC1,8.78
7,O=c1c2c3nc4ccccc4nc3n(/N=C/c3ccccn3)c2ncn1-c1ccccc1,19.8
8,Clc1ccc2c(c1)C(c1ccccc1Cl)=NCc1nncn1-2,-4.37
9,C/C(=N\NC(=O)C1CC1)c1ccccc1O,0.248
10,CCN1CCCC1CN(Cc1cc2ccc(C)cc2[nH]c1=O)C(=S)Nc1ccc(OC)cc1 (centres unmarked),25.3
11,CCc1ccc(-n2c(=O)c3ccc(C(=O)NCCc4ccccc4)cc3n(CC(N)=O)c2=O)cc1,14.6
12,COc1cc(C(=O)N/N=C/c2sc(N3CCOCC3)nc2-c2ccccc2)cc(OC)c1OC,3.33
13,CN(C(=O)COC(=O)c1cc(S(=O)(=O)N2CCCCC2)ccc1N1CCOCC1)C1CCS(=O)(=O)C1 (centres unmarked),-6.63
14,CC(=O)Nc1ccc(S(=O)(=O)N2CCC(C(=O)N[C@@H](C)C(=O)NC3CCCC3)CC2)cc1,35.3
15,COC(=O)C1=C(c2c(C)noc2C)C[C@@H]2CC[C@H]1N2C(=O)NCc1ccco1,19
16,Nc1nc(-c2ccc3c(c2)CCC(=O)N3)cs1,16.5
17,O=C(NCC1CCCO1)c1nc2c(nnn2Cc2ccccc2Cl)c(=O)[nH]1 (centres unmarked),-0.506
18,CS(=O)(=O)Nc1cccc(C2=NN(S(=O)(=O)c3ccccc3)C(c3ccco3)C2)c1 (centres unmarked),-29.9
19,O=C(Nc1ccnn1C1CCN(Cc2cccc(OCCO)c2)CC1)C1CCOC1 (centres unmarked),-2.98
20,Cc1ccc(CSc2nc3ccncc3n2CC(=O)Nc2cc(C)cc(C)c2)cc1,7.38
21,CCOc1ccc(S(=O)(=O)N2CCCCC2)cc1NS(=O)(=O)c1cccs1,4.67

row,Structure (SMILES),"hERG current change (%, negative = inhibition) at 10uM [%]"
1,NC(=S)N/N=C/c1ccc([N+](=O)[O-])cc1,-8.06
2,CC1CCCCN1CCCNc1ccc(C(CC(N)=O)NC(=O)Cc2cccc3ccccc23)cc1[N+](=O)[O-] (centres unmarked),-14.6
3,O=C(c1cccc(S(=O)(=O)N2CCOCC2)c1)N(Cc1ccco1)Cc1cccs1,-68.5
4,COc1ccc(Br)cc1CN(C)C(=O)Cc1ccc(S(=O)(=O)N2CCOCC2)s1,-70.4
5,COc1ccc(OC)c(CCNC(=O)CCn2nc(C)c3c(C)n(-c4ccccc4)nc3c2=O)c1,18.5
6,Cc1cccc(-c2nnc(SCC#N)n2-c2ccccc2)c1,-54.7
7,COc1ccccc1-[n+]1c(C)cc(/C=C2\Sc3ccccc3N2C)cc1C.[I-],-69.6
8,COc1ccc2c(c1)c(C(=O)CN1CCN(C)CC1)c(C)n2Cc1ccccc1,-35
9,O=C(Nc1cccnc1)c1cc2c(s1)-c1ccccc1OC2,-2.06
10,CCOC(=O)N1CCN(C(=O)COc2cccc3c2CCN(Cc2ccc(F)cc2)C3=O)CC1,-61
11,Cc1cc(C)cc(NC(=S)N2CCN(CCO)CC2)c1,14.3
12,CC1CC(C)CN(CCCSc2ccccc2)C1.O=C(O)C(=O)O (centres unmarked),-64.3
13,COc1ccc(CNC(=O)c2ccc(CS(=O)Cc3cccc(Cl)c3)o2)cc1 (centres unmarked),-37.5
14,OCCN1CCN(c2nc(-c3ccccc3)nc3c2oc2ccccc23)CC1,-6.34
15,CC(=O)Cc1nsc(NC(=O)c2csc3c2CCCC3)n1,-8.24
16,Cc1nc([N+](=O)[O-])cn1Cc1cccc([N+](=O)[O-])c1,-8.42
17,CCCn1nnnc1NC(=O)c1ccc(C)cc1Cl,5.02
18,O=S(=O)(c1ccc2c(c1)OCCO2)N1CCC(n2cnc3cc(F)ccc32)CC1,-62.4
19,COc1ccccc1CC(=O)Nc1ccc(C(=O)N2CCCCC2)cc1,2.21
20,CCOc1cc(/C=N/NC(=O)c2cccnc2)cc(Br)c1OCC(N)=O,-22.5

# From article PMC4336329 (PLoS ONE, 2015)
